Laboratory results from the supplement of paper PMC4894684.
Counter-ions that a name gives are not always drawn. ± gives the standard deviation of the averaged measurements.

Test system: Toxoplasma gondii RH (in HFF)
Assay: parasite growth relative to the screen mean (all compounds = 100%); higher = less inhibition of parasite growth
Details: 5 µM; 72 h; oxygen 21 %
Method in brief: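 Growth values are relative to the mean of the whole screen and averaged over duplicate screens, with all compounds together set to 100%. Parasites (RH β-Gal–GFP Toxoplasma, MOI 1:5) were added within 2 h of pinning compounds at 5 µM final onto confluent human foreskin fibroblasts and grown 72 h at 21% O2. Parasite number came from CPRG β-Gal readings against in-plate standard curves.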

Molecule `N#C/C(=C\c1ccc(O)c(O)c1)C(=O)OCCc1cccs1` has a parasite growth of 132 ± 15%.
`COc1ccccc1C1(O)CCN(CCCn2c3ccccc3c3ccccc32)CC1` [NNC 05-2090 hydrochloride] was tested, and the parasite growth was less than 0%.
`OCCN(CCO)c1nc(N2CCCCC2)c2nc(N(CCO)CCO)nc(N3CCCCC3)c2n1` [Dipyridamole] was tested, and the parasite growth was 142 ± 1.7%.
`O=C(/C=C/c1c(C(=O)O)[nH]c2cc(Cl)cc(Cl)c12)Nc1ccccc1` [Gavestinel] was tested, and the parasite growth was 114 ± 17%.
`CCOC(=O)c1c(C)[nH]c2ccc3c(c12)CN1CCc2cc(OC)ccc2C1O3` (stereo unspecified) was tested, and the parasite growth was 16.8 ± 6.5%.
`CCN(CC)c1ccc(/C=N/NC(=O)c2ccc(O)cc2)cc1` showed a parasite growth of 115 ± 28%.
For `O=c1c(O)c(-c2ccc(O)c(O)c2)oc2cc(O)cc(O)c12` [Quercetin], the parasite growth was 180 ± 32%.
Molecule `CCC(CC)(CC(=O)Nc1cccc(/C=C/c2nc(C3CCC3)cs2)c1)C(=O)O` [Cinalukast] has a parasite growth of 115 ± 12%.
Molecule `CC(=O)N(OCc1ccccc1)[C@H]1c2cc(C#N)ccc2OC(C)(C)[C@H]1O` has a parasite growth of 112 ± 33%.
`Nc1ccc(-c2cccc3c(=O)cc(N4CCOCC4)oc23)cc1` was tested, and the parasite growth was 104 ± 7.9%.
`CCOC(=O)C1=C(C)NC(=S)NC1c1cccc(O)c1` (stereo unspecified) [Monastrol] gave a parasite growth of 126 ± 29%.
Molecule `CNCC[C@@H](Oc1ccccc1C)c1ccccc1` [Tomoxetine hydrochloride] has a parasite growth of 85.9 ± 8.6%.
With `Cn1cc(/C=C2\C(=O)Nc3cccnc32)c2ccccc21` the parasite growth was 131 ± 5.3%.
With `N[C@@H](CS(=O)O)C(=O)O` [L-Cysteinesulfinic acid] the parasite growth was 61 ± 6.7%.
Work on `Cc1ccc(C(=O)Nc2ccc(S(=O)(=O)O)c3cc(S(=O)(=O)O)cc(S(=O)(=O)O)c23)cc1NC(=O)c1cccc(NC(=O)Nc2cccc(C(=O)Nc3cc(C(=O)Nc4ccc(S(=O)(=O)O)c5cc(S(=O)(=O)O)cc(S(=O)(=O)O)c45)ccc3C)c2)c1` [Suramin hexasodium salt] yielded a parasite growth of 90 ± 22%.
`Nc1nc2c(ncn2COCCO)c(=O)[nH]1` [Acyclovir] showed a parasite growth of 124 ± 28%.
`c1ccc2nc(C3=NCCN3)cnc2c1` [BU 239 hydrochloride] was tested, and the parasite growth was 102 ± 22%.
With `Cc1ccc([N+](=O)[O-])cc1S(=O)(=O)N(C)C` the parasite growth was 74.2 ± 14%.
With `Cc1oncc1C(=O)Nc1ccc(C(F)(F)F)cc1` [Leflunomide] the parasite growth was 106 ± 61%.
Work on `O=C(COc1cccc2c(=O)[nH]ccc12)c1ccccc1` yielded a parasite growth of 92.69 ± 0.78%.
`O=C(O)Cc1nn(Cc2ccc(Br)cc2F)c(=O)c2ccccc12` [Statil] gave a parasite growth of 91.7 ± 26%.
In the case of `CC(=O)NCCc1c(Cc2ccccc2)[nH]c2ccccc12` [Luzindole], the parasite growth is reported as 75.1 ± 29%.
With `O=C(O)COc1ccc(OCCNC[C@H](O)COc2ccccc2)cc1` [ICI 215,001 hydrochloride] the parasite growth was 116 ± 14%.
With `CC1c2ccccc2CN1CC1=NCCN1` (stereo unspecified) the parasite growth was 131 ± 4.2%.
`CCC(=O)NC1CCc2cccc(OC)c2C1` (stereo unspecified) gave a parasite growth of 84.3 ± 9.1%.
Molecule `COc1ccc(CCCOC(Cn2ccnc2)c2ccc(OC)cc2)cc1` (stereo unspecified) has a parasite growth of 95.6 ± 24%.
Work on `C[S+]([O-])c1ccc(-c2nc(-c3ccc(F)cc3)c(-c3ccncc3)[nH]2)cc1` (stereo unspecified) yielded a parasite growth of 8.46 ± 12%.
Work on `COc1ccc2cc([C@H](C)C(=O)O)ccc2c1` [Naproxen sodium] yielded a parasite growth of 89.9 ± 13%.
With `O=C(O)c1cc(O)c2ccc(Cl)cc2n1` [7-Chlorokynurenic acid] the parasite growth was 119 ± 9.9%.
Work on `COc1cc2c(cc1O)CC[C@@H]1[C@@H]2CC[C@]2(C)[C@@H](O)CC[C@@H]12` [2-Methoxyestradiol] yielded a parasite growth of 174 ± 46%.
`Cc1cc(Cn2cnc3c2CC(C(=O)O)N(C(=O)C(c2ccccc2)c2ccccc2)C3)ccc1N(C)C` (stereo unspecified) showed a parasite growth of 130 ± 23%.
For `Oc1cc2c(cc1O)C(c1ccccc1)CNCC2` (stereo unspecified), the parasite growth was 162 ± 47%.
`NC1CCN(c2cccc(Cl)n2)CC1` was tested, and the parasite growth was 141 ± 23%.
Molecule `CC(C)NC[C@H](O)COc1cccc2ccccc12` [(S)-(-)-Propranolol hydrochloride] has a parasite growth of 81.8 ± 3.3%.
For `Fc1ccc([C@@H]2CCNC[C@H]2COc2ccc3c(c2)OCO3)cc1` [Paroxetine maleate], the parasite growth was 39.5 ± 4%.
Molecule `CC(Cc1ccccc1)(NC(=O)CN)c1ccccc1` (stereo unspecified) [Remacemide hydrochloride] has a parasite growth of 129 ± 5.9%.
Work on `COc1ccc(NS(=O)(=O)c2ccc(I)cc2)cc1N1CCN(C)CC1` yielded a parasite growth of 122 ± 17%.
Molecule `Oc1ccc(-c2c(-c3ccccc3)nn3c(C(F)(F)F)cc(C(F)(F)F)nc23)cc1` has a parasite growth of 170 ± 8.6%.
Work on `Cc1cc(C)c(S(=O)(=O)Nc2ccccc2C(F)(F)F)c(C)c1` yielded a parasite growth of 145 ± 10%.
For `CC1OC2(CS1)CN1CCC2CC1` (stereo unspecified) [Cevimeline hydrochloride], the parasite growth was 148 ± 82%.
For `CC(=N)NCc1cccc(CN)c1` [1400W dihydrochloride], the parasite growth was 74 ± 48%.
